Laboratory results: PubChem BioAssay (EPA / NIEHS)
Some compounds were tested as several samples or in several runs, with calls that do not always agree. Active and inactive are the calls of the source. The calls were made as follows: active = hit-call score of the fitted dose curve at least 0.9, where 1 is the maximum; inactive = score below 0.9.

Assays:
[1] = BSK_BT_PBMCCytotoxicity: PBMC Cytotoxicity Assessment in the BioMAP Diversity Plus: BT Assay (AID 2284225); details: primary human B cells with PBMC;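 also: PBMC viability measured by Alamar Blue dye reduction fluorescence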
Procedure, shortened: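 Viability by Alamar Blue reduction (6 h, ex/em 546/580 nm) after 90 h culture of SEB/TSST-1-activated PBMC (20 ng/mL each) given compound 1 h before activation. DMSO served as baseline for curve fitting.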

[2] = read-out: Secreted IgG (sIgG), gene 3500; assay: BSK_BT_sIgG: BioMAP Diversity Plus: BT Assay for Secreted IgG (sIgG) Biomarker Activity (AID 2284226); details: primary human B cells with PBMC
Procedure, shortened: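 ELISA quantitation of secreted IgG from human B cells co-cultured with PBMC, sampled 24 h post-dosing. Values fitted relative to DMSO vehicle as baseline, positive fitting direction.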

[3] = BSK_BT_Bcell_Proliferation: Viability Assessment in the BioMAP Diversity Plus: BT Assay for B cell Proliferation (AID 2284227); details: primary human B cells with PBMC
Procedure, shortened: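 Human B cell/PBMC co-culture; test chemical added; 72 h; TCA fix (10%), 0.1% SRB stain, A560 for total protein as a proliferation read-out; positive-direction fit vs DMSO baseline.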

[4] = read-out: Interleukin 6 (IL6), IL6 (gene 3569); assay: BSK_BT_xIL6: BioMAP Diversity Plus: BT Assay for Interleukin 6 (IL6) Biomarker Activity (AID 2284228); details: primary human B cells with PBMC
Procedure, shortened: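 B cells and peripheral blood mononuclear cells (human primary co-culture) were dosed with chemical, and after 24 h IL-6 released into the medium was measured by Luminex xMAP. Responses were analysed as gain of signal over DMSO control.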

[5] = CCTE_Mundy_HCI_Cortical_Synap_Neur_Matur_NeuriteSpotCountPerNeuriteLength: CCTE's Synaptogenesis and Neurite Maturation Assay in rat cortical cells for Neurite Spot Count per Neurite Length, Mundy Lab (AID 2284210)
Procedure, shortened: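 Read-out: synaptophysin puncta counted along MAP2-stained neurites, normalised to neurite length, by automated high-content imaging. Rat cortical cells; AraC DIV 5; chemical dosing DIV 7; termination DIV 12. DMSO baseline.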

[6] = CCTE_Mundy_HCI_Cortical_Synap_Neur_Matur_BPCount: CCTE's Synaptogenesis and Neurite Maturation Assay in rat cortical cells for Branch Point Count, Mundy Lab (AID 2284211)
Procedure, shortened: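 HCI read-out of branch points from MAP2/synaptophysin/Hoechst immunofluorescence; rat cortical cultures, AraC DIV 5, dosing DIV 7, fixed DIV 12; fit in positive direction vs DMSO baseline.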

[7] = CCTE_Mundy_HCI_Cortical_NOG_NeuriteCount: CCTE's Neurite Outgrowth Assay in rat cortical cells for Neurite Count, Mundy Lab (AID 2284212);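 also: cells fixed about two days after chemical exposure began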
Procedure, shortened: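 Rat cortical primary cells; compound added 2 h post-plating, 1/10 dilution of working solution. Anti-betaIII-tubulin/AF488 ICC; ArrayScan neurite count vs DMSO.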

[8] = CCTE_Mundy_HCI_Cortical_NOG_NeuriteLength: CCTE's Neurite Outgrowth Assay in rat cortical cells for Neurite Length, Mundy Lab (AID 2284213)
Procedure, shortened: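 First, rat primary cortical cells were plated and, 2 h later, given test chemical as a 1/10 dilution. Finally, βIII-tubulin immunostaining enabled automated imaging of neurite length.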

[9] = CCTE_Mundy_HCI_Cortical_Synap_Neur_Matur_NeuriteLength: CCTE's Synaptogenesis and Neurite Maturation Assay in rat cortical cells for Neurite Length, Mundy Lab (AID 2284214)
Procedure, shortened: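 Neurite length quantified by automated high-content imaging of MAP2, synaptophysin and Hoechst staining. Rat cortical cells received chemical from DIV 7 to DIV 12 […], glial growth arrested by AraC at DIV 5; DMSO baseline.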

[10] = CCTE_Mundy_HCI_Cortical_Synap_Neur_Matur_NeuriteSpotCountPerNeuron: CCTE's Synaptogenesis and Neurite Maturation Assay in rat cortical cells for Neurite Spot Count per Neuron Count, Mundy Lab (AID 2284215)
Procedure, shortened: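 Rat cortical primary cultures; AraC DIV 5 to arrest glia; dosing + media change DIV 7; fixed DIV 12. Anti-MAP2/anti-synaptophysin, Hoechst nuclei; HCI puncta count per neuron, positive fitting direction vs DMSO.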

[11] = TAMU_PeakParms_SingleDonor1434_Chronotropy: Texas A&M University (TAMU) 1.5-hr Human Induced Pluripotent Stem Cell (iPSC)-derived Cardiomyocytes Calcium (Ca+2) Flux Assay for Cardiotoxicity: Chronotropy (changes in peak frequency) (AID 2284217); details: actives raise or lower the signal
Procedure, shortened: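 Beat rate, as mean Ca2+-flux peak frequency, was read from donor 1434 iPSC cardiomyocytes 90 min after exposure to 0.2–100 uM test chemical (0.5% DMSO). Wells that stopped beating were excluded; EC05 from bidirectional DMSO-referenced fitting.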

[12] = CCTE_Mundy_HCI_Cortical_Synap_Neur_Matur_SynapseCount: CCTE's Synaptogenesis and Neurite Maturation Assay in rat cortical cells for Synapse Count, Mundy Lab (AID 2284218)
Procedure, shortened: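 High-content imaging of synaptophysin puncta per MAP2-positive neuron (Hoechst nuclei) in rat cortical cells exposed DIV 7–12 after glial arrest with AraC at DIV 5; decrease relative to DMSO scored.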

[13] = CCTE_Mundy_HCI_Cortical_Synap_Neur_Matur_NeuriteCount: CCTE's Synaptogenesis and Neurite Maturation Assay in rat cortical cells for Neurite Count, Mundy Lab (AID 2284222);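 also: exposure from day 7 to day 12 in vitro with readout at day 12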
Procedure, shortened: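 Rat cortical neurons, 96-well; AraC DIV 5; chemical + media change DIV 7; end DIV 12. Fix PFA/Hoechst, anti-MAP2 + anti-synaptophysin IF. HCI neurite count vs DMSO baseline.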

[14] = CCTE_Mundy_HCI_Cortical_Synap_Neur_Matur_CellBodySpotCount: CCTE's Synaptogenesis and Neurite Maturation Assay in rat cortical cells for Cell Body Spot Count, Mundy Lab (AID 2284223)
Procedure, shortened: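 Rat cortical neurons; AraC @ DIV 5; dose + media change DIV 7; fix DIV 12; anti-MAP2/anti-synaptophysin IF, Hoechst; HCI count of soma synaptophysin puncta/neuron; DMSO = negative control.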

[15] = IUF_NPC1b_proliferation_BrdU_72hr: Leibniz Research Institute for Environmental Medicine (IUF) 72-hour Neural Progenitor Cell Bromodeoxyuridine (BrdU) Proliferation Assay (NPC1b) (AID 2284207)
Procedure, shortened: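 Luminescent BrdU ELISA measured DNA synthesis during the last 16 h of a 72 h exposure of primary human neural progenitor spheres grown with EGF and FGF. Signal was fitted relative to DMSO controls.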

[16] = IUF_NPC1a_proliferation_area_72hr: Leibniz Research Institute for Environmental Medicine (IUF) 72-hour Neural Progenitor Cell Proliferation Area Assay (NPC1a) (AID 2284208)
Procedure, shortened: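 Spheres of 0.3 mm are plated singly in growth-factor medium and exposed from day 0. After three days at 37C and 5% CO2, sphere area is measured by phase contrast imaging, with activity referenced to DMSO.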

[17] = IUF_NPC1_viability_72hr: Viability Assessment at 72 hours in the Leibniz Research Institute for Environmental Medicine (IUF) Neural Progenitor Cell Proliferation Assay (NPC1) (AID 2284209)
Procedure, shortened: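 Viability was measured by resazurin-to-resorufin fluorescence (alamar blue) after 72 h of continuous exposure without compound renewal. Each well held one hNPC sphere (gestational week 16-19 fetal cortex, 0.25-0.35 mm) cultured in EGF/FGF proliferation medium at 37C and pH 7.2-7.6.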

Measured: AC50

CCOC(=O)C=Cc1ccccc1
inactive: [1] | [2] | [3] | [4]

N#CCCNCCC#N
inactive: [5] | [6] | [7] | [8] | [9] | [10] | [11] | [12] | [13] | [14]

c1ccc2c(c1)-c1ccc3ccc4cccc5cc-2c1c3c45
active: [3] 1.98 µM | [4] 0.0398 µM
inactive: [1] | [2]

CC(=O)OCC=C(C)CCC=C(C)CCC=C(C)C
active: [1] 33.2 µM | [2] 20 µM | [3] 37.9 µM | [4] 30.7 µM

CCOC(=O)CCCCCCCCC(=O)OCC
inactive: [1] | [2] | [3] | [4]

CC(=O)OC(C)(C)C1CC=C(C)CC1 (stereo not drawn)
inactive: [1] | [2] | [3] | [4]

N[C@@H](CCC(=O)O)C(=O)O
inactive: [15] | [16] | [17] | [5] | [6] | [7] | [8] | [9] | [10] | [12] | [13] | [14]

C=C1CC/C=C(\C)CC[C@@H]2[C@@H]1CC2(C)C
inactive: [1] | [2] | [3] | [4]

CCCCCCCCCCCCS
inactive: [1] | [2] | [3] | [4]

c1ccc(Sc2ccccc2)cc1
inactive: [1] | [2] | [3] | [4]

CC/C(=C(\c1ccccc1)c1ccc(OCCN(C)C)cc1)c1ccccc1
inactive: [11]

CCC(=O)OCC=Cc1ccccc1
inactive: [1] | [2] | [3] | [4]

C=CC(=O)OCC(CO)(COC(=O)C=C)COC(=O)C=C
active: [1] 1.7 µM | [2] 0.709 µM | [3] 1.19 µM | [4] 0.994 µM

O=C(O)C(F)(F)OC(F)(F)C(F)(F)OC(F)(F)C(F)(F)C(F)(F)C(F)(F)F
inactive: [1] | [2] | [3] | [4]
active: [1] 22.1 µM

O=C1OC2(c3ccc(O)cc3Oc3cc(O)ccc32)c2ccccc21
inactive: [1] | [3] | [4]
active: [2] 35.5 µM

CC1(C)[C@H](C=C(Cl)Cl)[C@H]1C(=O)OCc1cccc(Oc2ccccc2)c1
inactive: [1] | [2] | [3] | [4]

NC(=O)c1c(Cl)cccc1Cl
inactive: [1] | [2] | [3] | [4]

COc1ccccc1NC(=O)CC(C)=O
inactive: [1] | [2] | [3] | [4]

OCCN1CCOCC1
inactive: [1] | [2] | [3] | [4]
